TRb SRC2 PPI = disrupts binding of human TR beta to SRC2; 0.065% of 280,000 active; Potency, µM (titrated, usually from 106 µM), most hits filed as inhibitors; P10828; TRbeta-SRC2 peptide binding, fluorescence polarization; receptor liganded with 1 µM T3; also: nearly all actives have a fitted effect of over 50% in size
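Human TRb LBD (0.6 uM) plus Texas Red-labeled SRC2 peptide (20 nM), 1uM T3, 5% DMSO, 5 hr at ambient temperature. Decreased polarization (555/632 nm) flags inhibition; data normalized to free and bound peptide controls.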
Tau fibril FP = tau fibrillization inhibition (FP); P10636; K18 P301L tau heparin fibrillization, Alexa594 FP, 6 h; Potency, µM (highest dose often 57.7 µM), most hits filed as inhibitors; 0.39% of 280,000 active; AID 1468; also: nearly all actives have a fitted effect of over 55% in size
Target sequence (P10636 561-689 P618L limits assumed): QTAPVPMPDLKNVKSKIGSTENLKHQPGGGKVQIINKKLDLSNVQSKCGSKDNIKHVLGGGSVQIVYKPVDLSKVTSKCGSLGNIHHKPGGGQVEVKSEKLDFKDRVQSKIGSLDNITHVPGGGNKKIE
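Steps: dispense K18 P301L tau (15 uM plus 0.24 uM Alexa 594 tracer, final) in pH 7 sodium acetate; add compound; add heparin (20 uM final); incubate 6 hr, 37 C; add ThT (30 uM final); after 1 hr ambient, read FP.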
TexasRed fluor = alters Texas Red total fluorescence, flagging assay interference; TRb/SRC2 Texas Red total fluorescence interference; Potency, µM (doses to about 106 µM); 0.29% of 280,000 active; active = well fitted curve in either direction with a large enough effect; inconclusive = small, poorly fitted or top-dose-only effect
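Flags fluorescent or light-absorbing compounds by total fluorescence, S + 2P, at 555 nm excitation and 632 nm emission. Mixture: 20 nM Texas Red SRC2 peptide, 0.6 uM human TRb LBD, 1 uM T3, 5% DMSO; compound exposure 5 h at ambient temperature.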
Tau fibril ThT = inhibitors of human tau fibril formation, thioflavin T binding; 2.1% of 270,000 active; Potency, µM (titrated, usually from 57.4 µM), hits mostly inhibitors; recombinant tau K18 P301L, heparin-induced fibrillization, ThT fluorescence; P10636; also: nearly all actives have a fitted effect of over 55% in size
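Aggregation was driven by heparin (20 uM final) acting on recombinant tau […] bearing P301L in 100 mM sodium acetate pH 7; fibrils were detected with Thioflavin T.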
GoLoco inh red = blocks human Gai1 binding to RGS12 GoLoco peptide, red readout; P63096; Gai1:RGS12 GoLoco peptide FP, rhodamine, 10 min; Potency, µM (top dose mostly 61.6 µM), usual class: inhibitors; 0.44% of 230,000 active; AID 880; active = well fitted inhibition curve with a large enough effect, not every such curve was filed as active; inactive = no such curve, though single readings can be large or run the other way; also: nearly all actives have a fitted effect of over 30% in size
Target sequence (P63096 whole entry, looked up): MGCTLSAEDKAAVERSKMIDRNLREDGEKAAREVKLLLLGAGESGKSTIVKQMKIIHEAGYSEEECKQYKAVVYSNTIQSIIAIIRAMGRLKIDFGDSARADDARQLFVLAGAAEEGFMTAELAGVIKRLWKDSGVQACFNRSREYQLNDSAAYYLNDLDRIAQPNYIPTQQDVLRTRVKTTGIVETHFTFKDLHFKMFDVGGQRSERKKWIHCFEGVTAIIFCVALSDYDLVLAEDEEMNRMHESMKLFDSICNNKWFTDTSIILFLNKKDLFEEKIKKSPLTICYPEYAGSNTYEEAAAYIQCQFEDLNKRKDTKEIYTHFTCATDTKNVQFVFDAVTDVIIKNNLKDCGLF
Tau fluor counter = counter-screen for tau fibril formation inhibitors. tau K18 P301L (four-repeat tau fragment) Alexa594 fluorescence, heparin fibrillization. Potency, µM (doses to about 57.7 µM). 0.93% of 280,000 active; also: nearly all actives have a fitted effect of over 55% in size
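Human K18 P301L tau (15 uM unlabeled plus 0.24 uM Alexa 594-labeled, final) in 100 mM sodium acetate pH 7 was mixed with compound and 20 uM heparin and incubated 6 hr at 37 C.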
Large screens that a line does not name were inactive; [ ] = dose if it differs, or a comment. Most compounds without a hit are left out; they make up all but 3.2% or so of the library. Unless noted, calls follow the shape of the dose curve; as a rule, active = well fitted curve in the direction sought with a large enough effect; inconclusive = small, poorly fitted or top-dose-only effect, or another doubt; inactive = no such curve, though single readings can be large; an effect the other way counts as inactive or inconclusive.

C=CC1=C2C=C(C3CC3)N(c3ccc(OC)cc3)C=C2C(=O)C(C)(OC(=O)c2ccco2)C1=O (stereo unspecified)	Tau fibril ThT inconclusive
Cc1[nH]c2ccccc2c1/C=N/NC(=O)c1cc(-c2ccccc2)n[nH]1	Tau fibril FP inconclusive, Tau fluor counter 16µM[quencher] (no result: Tau fibril ThT)
COc1ccc(NC(=O)c2c(NCc3cccs3)sc3c2CCCC3)cc1	Tau fibril ThT inconclusive, Tau fluor counter inconclusive (no result: GoLoco inh red)
CC(C)C(=O)NC(c1ccccc1)c1cc([N+](=O)[O-])c2cccnc2c1O (stereo unspecified)	Tau fibril ThT inconclusive
COc1ccc(N2CCN(C(=O)c3cn(C4CCCCC4)c(=O)c4c3c3ccccc3n4C)CC2)cc1	Tau fibril ThT inconclusive (no result: GoLoco inh red)
O=C(Cc1cccs1)N/N=C/C=C/c1ccco1	Tau fibril FP inconclusive, Tau fibril ThT 25µM, Tau fluor counter inconclusive
O=C(NCc1cccnc1)C1CCN(S(=O)(=O)c2cccnc2)CC1	none
Cc1noc(C)c1S(=O)(=O)Nc1ccccc1Oc1ccccc1	none
CC(=O)/C(=N/Nc1ccccc1Cl)Sc1nnc(C(O)c2ccccc2)n1-c1ccccc1 (stereo unspecified)	none
CC(C)CC1=NN2C(=N)/C(=C\c3coc4ccccc4c3=O)C(=O)N=C2S1	Tau fibril FP inconclusive, Tau fibril ThT 31.6µM, Tau fluor counter inconclusive
CCOC(=O)C(NC(C)=O)(N1CCc2ccccc2C1)C(F)(F)F (stereo unspecified)	Tau fibril FP inconclusive, Tau fibril ThT 25µM
O=C1C2CCCCC2C(=O)N1Cc1ccccc1 (stereo unspecified)	none
COc1ccc(N2CCC(CNC(=S)Nc3cccc(OC)c3)C2)cc1 (stereo unspecified)	Tau fibril ThT inconclusive, Tau fluor counter 11µM[quencher]
CC(=O)Nc1ccc(S(=O)(=O)N2CCc3nc(COc4ccccc4)c4c(c3C2)CO[C@@H](C)C4)cc1	none
Cc1[nH]c2ccccc2c1/C=N/NC(=S)NCc1ccccc1	Tau fibril ThT inconclusive, Tau fluor counter 13µM[quencher]
CN(C)/C=N/c1c(C#N)cnn1-c1ccc(F)c(Cl)c1	none (no result: Tau fibril FP, Tau fibril ThT, GoLoco inh red, Tau fluor counter)
O=C(COC(=O)C1CC(O)CN1S(=O)(=O)c1ccc(Cl)cc1)c1ccccc1 (stereo unspecified)	TexasRed fluor 0.11µM[quencher]
CC[C@]1(O)C[C@@H]2CN(CCc3c([nH]c4ccccc34)[C@@](C(=O)OC)(c3cc4c(cc3OC)N(C)C3[C@]45CCN4CC=C[C@](CC)(C45)[C@@H](OC(C)=O)[C@]3(O)C(=O)OC)C2)C1 (stereo partly specified)	Tau fibril FP inconclusive, Tau fibril ThT inconclusive, Tau fluor counter inconclusive
COC(=O)c1nnc(SC)nc1C(=O)OC	none
CC(=O)c1c(C)n(-c2cccc(C)c2)c2ccc(OC(=O)COc3ccccc3)cc12	none (no result: GoLoco inh red)
CSCC[C@H](NC(=O)[C@H](CC(C)C)NC(=O)[C@@H]1CCCN1C(=O)[C@H](Cc1ccccc1)NC(=O)[C@H](Cc1ccccc1)NC(=O)[C@@H]1CCC(=O)N1)C(N)=O	none (no result: Tau fibril FP, Tau fibril ThT, GoLoco inh red, Tau fluor counter)
O=c1ccsn1Cc1ccccc1	Tau fibril FP 14.1µM, Tau fibril ThT 10µM
Cc1ccc(S(=O)(=O)/N=C2\C(=O)c3ccccc3C([O-])=C2n2cc[n+](CCC(C)C)c2)cc1	Tau fibril ThT inconclusive
N#C/C(=C\c1ccc(N2CCOCC2)o1)C(=O)NCCc1ccccc1	Tau fibril ThT 8.9µM
COC(=O)c1c(NC(=O)C(Cl)Cl)sc2c1C(C(=O)OC)CC2 (stereo unspecified)	Tau fibril ThT inconclusive
S=C(Nc1cccc(Cl)c1)NC1CCCCC1	none
CN1C/C(=C\c2ccc(N3CCOCC3)cc2)C(=O)/C(=C/c2ccc(N3CCOCC3)cc2)C1	Tau fibril ThT 0.63µM
COC(=O)CC1Oc2ccc(Cl)cc2-n2cc(-c3ccccc3)nc21 (stereo unspecified)	none (no result: GoLoco inh red)
Oc1cc2c(cc1O)C1c3ccc(O)c(O)c3OCC1(O)C2 (stereo unspecified)	Tau fibril FP 25µM, Tau fibril ThT 4µM, GoLoco inh red 7.9µM, Tau fluor counter inconclusive
[O-][n+]1onc2c1CCC(=N/O)/C2=N\Nc1ccccc1	Tau fibril FP inconclusive, TexasRed fluor inconclusive, Tau fibril ThT 14µM, GoLoco inh red 14µM, Tau fluor counter inconclusive
C/C(=N\Nc1nc2c(s1)CCCC2)c1ccccc1	Tau fibril ThT 14.1µM, Tau fluor counter inconclusive
O=C(/C=C/NNC(=O)c1ccc(Cl)cc1)c1ccccc1	Tau fibril ThT 22µM
CCCCNc1nc(C)nc2c1nc(-c1ccccc1)n2CCN1CCCCC1	none
COc1ccc(-n2cc(C(=O)OCc3ccc(F)c(F)c3)c3ccccc3c2=O)cc1	TexasRed fluor 0.079µM[quencher] (no result: GoLoco inh red)

High-throughput results (PubChem BioAssay)
